Measured values: publication PMC5540273 (PLoS ONE, 2017)

Columns and labels:
Conditions in all cases: concentration: 1 μM, replicates: in singlicate; n = 1
PIP5K1A = test system: PIP5K1A
PIP5K1C = test system: PIP5K1C
PIP5K2B = test system: PIP5K2B
PIP5K2C = test system: T1, PIP5K2C
T1 construct: gene PIP4K2C

PKAC-alpha = test system: T2, PKAC-alpha
T2 construct: gene PRKACA

PKAC-beta = test system: T3, PKAC-beta
T3 construct: gene PRKACB

PKMYT1 = test system: PKMYT1
PKN1 = test system: PKN1
PKN2 = test system: PKN2
PLK1 = test system: PLK1
PLK2 = test system: PLK2
PLK3 = test system: PLK3
PLK4 = test system: PLK4
PRKCD = test system: PRKCD
PRKCE = test system: PRKCE
PRKCH = test system: PRKCH
PRKCI = test system: PRKCI
PRKCQ = test system: PRKCQ
PRKD1 = test system: PRKD1
PRKD2 = test system: PRKD2
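Note: KINOMEscan kinase panel screen.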

SMILES	%Inh (PIP5K1A) [%]	%Inh (PIP5K1C) [%]	%Inh (PIP5K2B) [%]	%Inh (PIP5K2C) [%]	%Inh (PKAC-alpha) [%]	%Inh (PKAC-beta) [%]	%Inh (PKMYT1) [%]	%Inh (PKN1) [%]	%Inh (PKN2) [%]	%Inh (PLK1) [%]	%Inh (PLK2) [%]	%Inh (PLK3) [%]	%Inh (PLK4) [%]	%Inh (PRKCD) [%]	%Inh (PRKCE) [%]	%Inh (PRKCH) [%]	%Inh (PRKCI) [%]	%Inh (PRKCQ) [%]	%Inh (PRKD1) [%]	%Inh (PRKD2) [%]
O=C(Nc1ccccc1F)NC1CCN(c2ccnc(Nc3ccc(F)cc3)n2)CC1 [GSK1379800]	1	47	12	23	0	0	7	0	0	0	0	0	0	0	2	0	18	0	0	2
COc1ccc(CNC(=O)NC2CCN(c3ccnc(Nc4ccc(F)cc4)n3)CC2)cc1 [GSK1379788]	5	57	4	9	0	0	0	0	0	0	0	0	0	0	0	0	0	0	5	6
CN(c1ccc(NC(=O)Nc2cc(C(F)(F)F)ccc2F)cc1)c1ccnc(Nc2ccc(S(N)(=O)=O)cc2)n1 [GW809893]	10	14	0	94.6	18	18	1	0	8	3	54	56	97.6	0	0	0	29	9	0	10
Cl.Cl.NCC(NCc1ccc(-c2ccnc3[nH]ccc23)s1)c1ccccc1 (centres unmarked) [GSK1321565]	71	63	45	39	97.9	94.9	0	30	64	0	5	0	49	91.1	84	85	0	55	0	21
Fc1ccc(-c2ncn(C3CCNCC3)c2-c2ccnc(Oc3ccc(-c4ccccc4)cc3)n2)cc1 [SB-245391]	14	24	0	20	35	31	9	0	18	35	28	17	27	32	40	0	54	0	0	0
Cc1ccc(S(=O)(=O)Nc2ccc(Nc3nccc(Nc4cccc5[nH]ncc45)n3)cc2)cc1 [GSK581271]	0	31	13	57	0	0	15	22	0	0	0	0	1	0	0	0	7	0	0	0
CCc1ccc(-c2ccc3c(c2)-c2c(cnn2C)S(=O)(=O)N3C)cc1	0	24	0	77	0	12	30	2	0	0	4	2	14	0	17	0	2	23	0	14
Oc1cc(Nc2ccnc3cc(I)ccc23)ccc1F [GW552771]	8	13	0	30	0	0	0	19	0	0	0	0	0	0	3	13	30	0	45	30
CCn1c(-c2nonc2N)nc2c(C#CC(C)(C)O)nc(OC[C@H](N)c3ccccc3)cc21 [GSK943949]	0	90.8	0	0	98	97.7	19	90.8	19	0	0	0	19	96.2	75	97.9	20	82	7	17
CC(C)(C)c1ccc2nccc(Nc3cccc(O)c3)c2c1 [GW856795]	29	40	8	7	90.5	0	0	0	0	0	0	0	7	0	22	0	0	0	9	6
Nc1ncnc2c1nc(-c1ccccc1)n2-c1ccccc1 [SKF-97293]	13	0	19	0	7	17	18	20	4	68	38	16	26	14	35	9	13	0	5	0
COc1cc(Nc2nccc(-c3c(-c4cccc(NC(=O)c5c(F)cccc5F)c4)nn4ncccc34)n2)cc(OC)c1OC [GSK327238]	0	19	20	93.9	44	47	8	62	13	12	68	92.7	44	79	14	67	9	90.2	6	14
Clc1ccc(-c2nn3ncccc3c2-c2ccnc(Nc3ccc4c(c3)OCCO4)n2)cc1 [GW829116]	17	0	0	43	24	0	2	0	0	0	0	7	2	0	1	0	0	22	0	1
C[C@@H](Oc1cc(-n2cnc3cc(-c4ccnc(NCCS(C)(=O)=O)c4)ccc32)sc1C(N)=O)c1ccccc1Cl [GSK907232]	5	14	47	30	0	0	5	35	0	100	99.2	99.4	32	11	3	0	9	31	0	0
O=C(Nc1cccc(-c2nn3ccccc3c2-c2ccnc(Nc3cccc(F)c3)n2)c1)c1c(F)ccc(F)c1Cl [GSK357952]	0	7	8	0	13	18	5	17	0	0	0	2	0	8	0	31	0	38	21	0
COc1cccc(NC(=O)NC2CCN(c3ccnc(Nc4cc(OC)c(OC)c(OC)c4)n3)C2)c1 (centres unmarked) [GSK1379763]	0	57	0	91.1	0	0	64	0	0	15	0	12	48	0	14	0	0	0	0	0
FC(F)(F)c1ccc(/C=C/c2cncnc2Nc2ccc3[nH]c(Cc4ccccc4)nc3c2)cc1 [GW709199]	32	30	0	38	0	29	25	0	12	0	0	0	0	25	0	0	55	0	0	3
Cc1cccc(Nc2nc(N[C@H]3CCNC3)ncc2C(N)=O)c1.Cl [GSK2197149]	47	76	65	0	19	0	0	3	14	0	1	0	0	58	86	41	0	41	49	55
CNC(=O)c1ccccc1Nc1nc(Nc2ccc(N3CCOCC3)cc2)ncc1Cl.Cl [GSK1576028]	45	0	85	57	96.5	93.6	32	55	52	96.3	81	85	100	24	64	0	11	84	0	17
COc1cccc(-c2ccc3c(NC(=O)C4CC4)n[nH]c3n2)c1 [SB-710903]	58	65	20	64	0	0	8	0	0	0	0	0	6	0	23	10	11	0	0	0

SMILES	%Inh (PIP5K1A) [%]	%Inh (PIP5K1C) [%]	%Inh (PIP5K2B) [%]	%Inh (PIP5K2C) [%]	%Inh (PKAC-alpha) [%]	%Inh (PKAC-beta) [%]	%Inh (PKMYT1) [%]	%Inh (PKN1) [%]	%Inh (PKN2) [%]	%Inh (PLK1) [%]	%Inh (PLK2) [%]	%Inh (PLK3) [%]	%Inh (PLK4) [%]	%Inh (PRKCD) [%]	%Inh (PRKCE) [%]	%Inh (PRKCH) [%]	%Inh (PRKCI) [%]	%Inh (PRKCQ) [%]	%Inh (PRKD1) [%]	%Inh (PRKD2) [%]
NCCCC(NC(=O)c1cc(Br)c(-c2ccnc3[nH]ccc23)s1)c1ccccc1.O=C(O)C(F)(F)F.O=C(O)C(F)(F)F (centres unmarked) [GSK1287544]	72	42	60	28	99.4	99.2	0	18	58	0	14	0	0	95.6	92.5	94.7	31	75	29	36
c1ccc(-c2n[nH]cc2Nc2ccnc3ccccc23)nc1 [GW694077]	10	73	54	72	0	0	0	7	0	0	0	0	48	0	22	0	48	0	91.8	96.2
Cc1ccc(C(=O)Nc2ccc(Nc3ccnc4cc(-c5nccs5)ccc34)cc2O)cc1.Cl [GW494702]	0	9	0	28	0	0	0	0	0	1	0	0	98.4	0	16	5	2	13	0	2
Cl.Cl.NCC(C(=O)Nc1cc(Br)c(-c2ccnc3[nH]ccc23)s1)c1ccccc1 (centres unmarked) [GSK1269851]	55	38	74	1	97.2	93.6	0	100	15	0	16	2	0	70	58	63	26	73	0	0
Cc1cccc(NC(=O)Nc2ccc(Oc3ncnc4ccn(C)c34)cc2)c1	0	49	2	32	0	0	0	0	0	0	0	3	0	0	7	0	0	0	0	0
COC(=O)Nc1nc2ccc(Oc3ccc(NC(=O)Nc4cc(C(F)(F)F)ccc4F)cc3)cc2n1C.Cl [GW692089]	74	61	22	41	0	0	0	0	11	0	0	30	0	0	20	0	4	0	0	10
Cn1cc(-c2ccc3c(c2)CCN3C(=O)Cc2cccc(F)c2)c2c(N)ncnc21 [GSK2603358]	0	56	0	38	0	0	0	0	0	0	0	6	0	0	14	24	30	0	0	0
O=C(Nc1cccc(-c2nn3ncccc3c2-c2ccnc(Nc3ccccc3)n2)c1)c1c(F)cccc1F [GSK198271]	0	0	11	27	5	2	7	8	0	3	55	82	1	0	8	16	9	48	27	20
O=c1[nH]cc(-c2ccc(N3CCOCC3)cc2)c2sc(-c3cn[nH]c3)cc12 [GSK2276055]	0	24	1	0	0	0	0	15	0	7	18	0	17	0	0	0	17	21	0	30
Nc1ncc(-c2ccc3nccc(-c4ccncc4)c3c2)cc1S(=O)(=O)N1CCOCC1 [GSK1627798]	0	0	5	30	0	0	11	12	0	0	0	0	0	0	9	18	9	0	0	3
COc1cccc(C2=C(Nc3ccc(Cl)c(C(=O)O)c3)C(=O)NC2=O)c1 [SB-390769]	19	60	0	28	0	6	4	0	0	0	100	100	1	0	32	25	21	0	0	6
Cc1ccc(C)c(NC(=O)NC2CCN(c3ccnc(Nc4ccc(F)cc4)n3)C2)c1 (centres unmarked) [GSK1379720]	0	65	38	47	0	0	5	0	0	0	0	0	0	0	15	0	13	0	0	0
COC(=O)Nc1nc2cc(Oc3ccc(NC(=O)Nc4cc(C(F)(F)F)ccc4F)cn3)ccc2[nH]1.Cl.Cl [GW681170]	9	61	12	19	0	0	5	15	15	0	0	0	55	0	12	14	26	0	0	9
Cl.Cl.NCC(NC(=O)c1cc(-c2ccccc2)c(-c2ccnc3[nH]ccc23)s1)c1ccccc1 (centres unmarked) [GSK1321561]	8	50	14	7	98.3	97	3	25	19	5	30	0	4	98	69	86	37	49	38	8
Cc1ccc(C(=O)N2CC[C@@H](O)C2)cc1-n1c(C)cc(OCc2ccc(F)cc2F)c(Br)c1=O	0	50	0	38	3	0	0	16	0	0	0	0	0	0	0	0	2	0	0	0
c1ccc(-c2cnc3nccnn23)cc1 [AH20685]	0	24	13	0	0	0	0	7	0	0	0	0	0	0	0	4	3	0	0	0
Cl.NC(=O)c1cccc(Nc2nccc(Nc3ccc(Oc4c(Cl)cccc4Cl)c(Cl)c3)n2)c1 [GW659009]	0	19	97.4	64	0	0	0	59	0	0	0	30	0	0	0	0	0	0	0	0
Cc1ccc(F)c(C(=O)Nc2cccc(-c3nn4ccccc4c3-c3ccnc(Nc4cccc(F)c4)n3)c2)c1F [GSK361061]	0	6	15	0	13	29	17	0	17	19	3	9	10	25	2	25	0	27	14	12
COc1cc2c(cc1OCCN1CCNCC1)ncc1c3ccc(C#N)cc3[nH]c21	58	1	46	16	0	0	0	61	41	28	22	20	32	0	19	0	24	0	0	0
CC(C)c1nc(-c2cccc(NS(=O)(=O)c3c(F)cccc3F)c2F)c(-c2ccnc(Nc3ccc(N4CCOCC4)nc3)n2)s1 [GSK2008607]	0	45	0	87	0	0	24	6	0	0	0	4	100	0	0	22	36	18	93.8	99.2
